Most compounds without a hit are left out; they make up all but 1.4% or so of the library.
S-ASM inh – blocks human secretory acid sphingomyelinase | P17405 | placental ASM, HMU-PC fluorogenic substrate, 60 min | Potency, µM (top dose mostly 57.5 µM), usual class: inhibitors | hit rate 0.006% among 340,000 | AID 504937
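Human placenta-derived ASM enzyme was preincubated with compound for 10 minutes at room temperature, then given fluorogenic substrate HMU-PC0 (9 uM final) for 60 minutes at 37 °C; a pH 10 stop preceded fluorescence reading at Ex 386/Em 447 nm.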
PINK1 expr mod – PINK1 expression modulation; PINK1 immunofluorescence, high-content cytometry, 24 h; Potency, µM (doses to about 76.6 µM), most hits filed as activators; hit rate 0.2% among 410,000; AID 624263; active = well fitted activation curve with a large enough effect; inconclusive = small, poorly fitted or top-dose-only effect; cell line not stated here; also: nearly all actives have a fitted effect of over 65% in size
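Stable cell line treated 24 h with compounds at 5 concentrations (CCCP controls), then fixed and immunostained for PINK1 plus nuclear and cell stains; PINK1 immunofluorescence quantified by laser-scanning microplate cytometry.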
p53 reactivator – restores transcriptional activity of mutant p53. H1299 p53-A138V BP100-luciferase reporter, luminescence, 24 h. Potency, µM (highest dose often 92.2 µM), actives largely listed as activators. hit rate 0.063% among 320,000. AID 504706; also: nearly all actives have a fitted effect of over 45% in size
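p53-null H1299 cells stably carrying temperature-sensitive p53-A138V and a BP100-luciferase reporter were pinned with compounds (4-point, 1:5 series) and held 24 hrs at 37 deg C. Luminescence was read 10 min after detection reagent.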
Mm-Cpn inhibitor – M. maripaludis TRiC chaperonin inhibition | purified Mm-Cpn ATPase, ADP Transcreener TR-FRET | Potency, µM (highest dose often 76.9 µM), hits mostly inhibitors | hit rate 0.031% among 330,000 | AID 504842; also: nearly all actives have a fitted effect of over 80% in size
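Reaction buffer contained 30 mM Tris pH 7.4, 100 mM KCl, 5 mM MgCl2 and 1 mM DTT. Mm-CPN (25 nM final) hydrolysed 10 uM ATP over 30 min at 37°C; ADP was read by HTRF.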
CCT modulator – cytosolic chaperonin activity modulation | hit rate 0.3% among 360,000 | purified chaperonin ATPase assay, HTRF ADP detection, 30 min | activity change, % (concentration not given with the values), hits read low; in the data active = activity change below about -30%
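Enzyme 40 or 20 nM (batch-dependent) in Tris pH 7.4/KCl/MgCl2/DTT; cpd 76 uM single point; ATP 10 uM; 30 min 37 °C; Transcreener ADP HTRF detection, 30 min RT; ratio 665/615.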
ALOX12 inh – blocks human arachidonate 12S-lipoxygenase; P18054; purified 12hLO, xylenol orange hydroperoxide absorbance; Potency, µM (series often up to 108 µM), most hits filed as inhibitors; hit rate 1.1% among 580,000; AID 1671190
Target sequence (P18054 whole entry, looked up): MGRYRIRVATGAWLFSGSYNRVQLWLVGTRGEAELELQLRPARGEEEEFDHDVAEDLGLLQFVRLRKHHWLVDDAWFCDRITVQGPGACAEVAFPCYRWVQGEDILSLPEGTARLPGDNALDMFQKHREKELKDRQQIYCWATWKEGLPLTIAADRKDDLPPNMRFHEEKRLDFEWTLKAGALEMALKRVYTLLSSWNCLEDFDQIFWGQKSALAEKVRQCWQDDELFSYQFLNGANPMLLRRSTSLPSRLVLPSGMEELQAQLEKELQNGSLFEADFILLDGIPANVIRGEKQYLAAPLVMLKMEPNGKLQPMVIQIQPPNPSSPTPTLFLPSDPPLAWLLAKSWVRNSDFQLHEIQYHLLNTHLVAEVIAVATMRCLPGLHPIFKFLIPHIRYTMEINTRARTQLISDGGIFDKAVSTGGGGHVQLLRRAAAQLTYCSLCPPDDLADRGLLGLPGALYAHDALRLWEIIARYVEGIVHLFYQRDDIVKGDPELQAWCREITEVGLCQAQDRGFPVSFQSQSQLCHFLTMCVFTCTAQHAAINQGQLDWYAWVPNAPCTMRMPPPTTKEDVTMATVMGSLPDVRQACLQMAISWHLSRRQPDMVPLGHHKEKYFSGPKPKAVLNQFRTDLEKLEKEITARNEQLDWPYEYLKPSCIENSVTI
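Purified human 12hLO (150 nM final) in 25 mM Hepes, 0.01% Triton X-100, pH 7.0 was preincubated 15 min at room temperature with compound. Then 40 uM arachidonic acid was added, 30 min. Hydroperoxide was read by Fe-XO absorbance ratio 573/405 nm.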
Numbers stand for hits; 0 = inactive; ? = inconclusive; - = no result shown; ! = a repeat was not active; [ ] = remark or other dose. Unless noted, calls follow the shape of the dose curve; as a rule, active = well fitted curve in the direction sought with a large enough effect; inconclusive = small, poorly fitted or top-dose-only effect, or another doubt; inactive = no such curve, though single readings can be large; an effect the other way counts as inactive or inconclusive.

SMILES	S-ASM inh	PINK1 expr mod	p53 reactivator	Mm-Cpn inhibitor	CCT modulator	ALOX12 inh
COc1ccc(/C=N/NC(=O)c2nn(-c3ccc(Cl)cc3)c(=O)c3c(N)scc23)cc1	?	0	0	0	0	7.9µM
CCN1CCN(Cc2ccc(NC(=O)Nc3ccccc3Cl)cc2)CC1	0	0	20µM	0	0	0
Cc1ccc(/C=C2\SC(=S)N(NS(=O)(=O)c3ccc(C)cc3)C2=O)cc1	0	0	?	0	0	35µM
CCOc1ccc(NC(=O)CSC2=C(C#N)C(c3ccccc3Cl)C(C(C)=O)=C(C)N2)cc1 (configuration not stated)	-	-	-	-	-	32µM
CC(NC(=O)c1sc2cc([N+](=O)[O-])ccc2c1Cl)C(C)(C)C (configuration not stated)	0	0	0	0	0	31.6µM
Cc1cc(CC(C)CC(C)(C)C)n(O)c(=O)c1 (configuration not stated)	-	0	-	-	-	-
O=C(c1cnccn1)N1CCc2[nH]nc(C(c3ccccc3)c3ccccc3)c2C1	-	-	-	-	-	0
O=C(Nc1ccc(NC(=O)c2sc3ccccc3c2Cl)cc1Cl)c1ccco1	0	?	0	0	-33	0
Cc1ccc(S(=O)(=O)Nc2ccc3c(c2)C(=O)N([C@H](C)CO)C[C@H](C)[C@H](CN(C)C(=O)Nc2cccc4ccccc24)OCCCC[C@@H](C)O3)cc1	-	0	-	-	-31	?
O=C(Nc1ccccc1N1CCCC1)c1cccc(-c2cc3ccccc3oc2=O)c1	0	0	0	0	0	0
Cc1ccnc(NC(c2ccccc2)c2ccc3cccnc3c2O)c1 (configuration not stated)	0	0	-	-	0	?
Cc1ccc(SC(=O)c2ccc(F)cc2)cc1	-	-	-	-	-	0
O=C(CSc1nnc(CNC(=O)c2ccco2)o1)Nc1ccc(F)cc1	0	0	0	0	0	0
O=C1C=C(O)c2cccc(O)c2C1=O	0	0	0	0	0	35µM
O=C1NC(=S)S/C1=C\c1ccc(SCc2ccccc2)o1	0	?	0	0	0	13µM
CC1CCN(C(=O)COC(=O)CCCN2C(=O)c3cccc4cccc(c34)C2=O)CC1	0	0	0	0	-94.2	0
COc1ccccc1NC(=O)CCS(=O)(=O)c1cc2c3c(c1)CCN3C(=O)CC2	-	0	-	-	-	?
CCN1C(=O)N/C(=C/c2ccc(C)o2)C1=O	0	0	0	0	0	0
Cc1ccccc1CNC(=O)/C=C\C(=O)O	0	0	0	0	0	?
CN(NS(=O)(=O)c1ccc(Br)cc1)c1nc(C(F)(F)F)nc2ccccc12	0	15.8µM	0	0	0	0
COc1ccc(C(=O)N2CCCC(n3cc(-c4nc(C(C)C)no4)nn3)C2)cn1 (configuration not stated)	-	-	-	-	-	0
CCN(CC)Cc1oc(CO)cc(=O)c1O	0	0	0	0	0	32µM
Cc1cccc(/C=N/n2c(-c3ccccc3)n[nH]c2=S)c1O	0	0	-	0	0	4.5µM
CC(C)c1ccc(NC2CCCN(C(=O)CCN3CCCC3=O)C2)cc1 (configuration not stated)	0	0	0	0	-34	0
CCN(CC)C(=O)c1cnn(-c2ccccc2)c1NC(=O)c1ccco1	0	0	0	0	0	0
SMILES	S-ASM inh	PINK1 expr mod	p53 reactivator	Mm-Cpn inhibitor	CCT modulator	ALOX12 inh
C[C@@H](NC(=O)Nc1ccc(Cl)cc1)c1onc(-c2ccc(F)cc2)c1C(=O)O	-	-	-	-	-	0
CSc1nc2c([nH]1)c(=S)n(C)c(=O)n2C	0	0	-	-	0	0
Cc1cc2cc(NS(=O)(=O)c3ccc4ccccc4c3)ccc2[nH]1	-	-	-	-	-	10µM
Cc1cccc(Nc2nc(-c3ccccc3)nc3ccccc23)c1	-	0	-	-	-	0
Cc1cccc(OCC2(CNC(=O)c3cc(C)nn3C)C[C@@H](O)[C@@H](O)C2)n1 (some centres not stated)	-	-	-	-	-	25µM
CCCCCC(=O)N1C[C@@H](O)[C@H](n2cc(-c3ccc(F)cc3)nn2)C[C@@H]1c1ccc(Cl)cc1	-	?	-	-	0	10µM
Cc1ccc(Oc2nc3ccccn3c(=O)c2/C=C(\C#N)c2nc3ccccc3s2)c(C)c1	-	0	-	-	-	4µM
COc1cc2sc(-c3ccc(S(C)(=O)=O)cc3)c(C(=O)NCc3ccc(C)o3)c2cc1OC	0	0	0	50µM	0	0
CC(C)CN1CCN(CCO)CC1	-	-	-	-	-	0
COc1ccc2cc(C(=O)N3CCN(c4ccccc4OC)CC3)[nH]c2c1	?	0	0	0	0	16µM
Cc1ccc(S(=O)(=O)NN2C(=O)/C(=C\c3ccc(Cl)cc3)SC2=S)cc1	0	0	0	0	0	0
CC(=O)N1CCC(C(=O)N2CCC3(CC2)NC(=O)N(c2cccc(Cl)c2)N3)CC1	-	-	-	-	-	1.3µM
CC(C)Cc1ccc(C(C)NC(C)C(=O)NC(N)=O)cc1 (configuration not stated)	-	-	-	-	-	0
O=C(COC(=O)/C=C/c1cccc2cccnc12)Nc1ccc(O)cc1	-	-	-	-	-	0
Cc1ccc(O)c(N)c1	0	0	?	0	0	-
Cc1[nH]c2c(ccc3ccccc32)c1C	-	-	-	-	-	16µM
Ic1cn[nH]c1	-	-	-	-	-	0
CCC1(C)CC(CCNCc2ccccc2)(C(C)C)CCO1 (configuration not stated)	-	-	-	-	-	0
CC(=O)Nc1ccc(S(=O)(=O)N2CCN(C(C)CCc3ccccc3)CC2)cc1 (configuration not stated)	0	0	0	0	0	5.6µM
CCOC(=O)c1c(N)sc(N)c1C(=O)OCC	0	0	0	0	0	50µM
C[C@@H](NS(C)(=O)=O)c1onc(-c2cccnc2)c1C(=O)O	-	-	-	-	-	56.2µM
COCCn1ccc2ccc(C(=O)NC3CCCc4c3[nH]c3ccccc43)cc21 (configuration not stated)	-	-	-	-	-	40µM
c1coc(Cn2cccc2)c1	-	-	-	-	-	0
CCN(CC)c1nc(-c2ccccc2)ncc1S(=O)(=O)c1ccc(C)cc1	0	0	0	0	0	0
CN(C)C1(CNC(=O)Cc2c[nH]c3ccccc23)CCCCCC1	-	-	-	-	-	0
SMILES	S-ASM inh	PINK1 expr mod	p53 reactivator	Mm-Cpn inhibitor	CCT modulator	ALOX12 inh
CCCCCCNc1nc2c(c(=O)n(C)c(=O)n2C)n1CCC	-	-	-	-	-	0
C=CCN1C(=O)S/C(=C/c2cn(CC(=O)O)c3ccccc23)C1=O	-	-	-	-	-	32µM
COc1ccc(C(=O)N2CCC3(CC2)NC(=O)N(c2ccc(F)cc2)N3)cc1F	-	-	-	-	-	2µM
COc1cc(C2c3c(-c4cc(C)cc(C)c4O)n[nH]c3C(=O)N2Cc2cccnc2)ccc1O (configuration not stated)	-	-	-	-	-	0
O=S(c1ccccc1)C(c1ccccc1)c1ccccc1 (configuration not stated)	0	0	-	-	0	32µM
CS(=O)(=O)c1nc(S(=O)(=O)c2ccc(Cl)cc2)c(NCc2ccccc2)s1	-	-	-	-	-	0
CCCn1nc(C(=O)Nc2cccc(S(=O)(=O)N(C)C)c2)c2ccccc2c1=O	-	-	-	-	-	0
O=C(CCc1nc2ccccc2s1)NCCc1ccc(C(F)(F)F)cc1	-	-	-	-	-	0
Cc1ccc(Cl)cc1NC(=O)COC(=O)c1nn(C)c(=O)c2ccccc12	-	-	-	-	-	0
O=c1oc2ccccc2cc1S(=O)(=O)N1CCc2ccccc2C1	-	-	-	-	-	0
COc1ccc(-c2ccc3c(c2)S(=O)(=O)c2cccc(C(=O)NCc4cccc(OC(F)(F)F)c4)c2C3=O)cc1OC	0	4.5µM	0	0	0	-
CCCCNC(=O)CN1CCN(c2ncc(NC(=O)c3ccc(Cl)cc3)cc2C(=O)O)CC1	-	0	-	-	-	35µM
Cc1cccc(CNc2ncnc3ccc(-c4ccccc4C#N)cc23)c1	-	0	-	-	-	0

Bioassay records (PubChem)
